# Screens: PubChem BioAssay, several laboratories
# A selection: hits, their analogues and other compounds. The true share with any hit is near 3.6%.
# BoNT-A LC inh2 – BoNT/A light chain protease inhibitors, primary screen, biochemical, flow cytometry, MLPCN library; multiplex microsphere protease substrate cleavage; inhibition, % at 10 µM; 360,000 compounds, 0.17% hits
# BoNT-F LC inh – BoNT/F light chain protease inhibitors, primary screen, biochemical, flow cytometry, MLPCN library; Multiplex microsphere protease cleavage assay; inhibition, % at 10 µM; 360,000 compounds, 0.22% hits; Botulinum neurotoxin type F light chain protease (Clostridium botulinum); in the data active means inhibition above about 35%, passing the limit was not always enough; inconclusive means no clear call, values can overlap the other calls
# Anthrax LF inh2 – Bacillus anthracis LF protease inhibitors, primary screen, biochemical, multiplex microsphere, MLPCN library; multiplex microsphere protease cleavage assay; Lethal factor (Bacillus anthracis), P15917; 360,000 compounds, 0.12% hits; inhibition, % at 10 µM; AID 588501, 2011
# Bead autofluor – compound fluorescence in toxin protease inhibitor counterscreen | fluorescence intensity (test concentration not listed) | compound autofluorescence counterscreen, microsphere flow cytometry; stronger effect = higher value | AID 624483 | 360,000 compounds, 3.1% hits; in the data active means fluorescence intensity above about 16000; inconclusive means no clear call, values can overlap the other calls
# MazEF act – activators of E. coli MazEF toxin-antitoxin RNase, primary screen, biochemical, fluorescence, uHTS; Endoribonuclease toxin MazF (Escherichia coli (strain K12)), P0AE70; FAM/BHQ RNA-DNA oligo cleavage fluorescence, 5 h; activation, % at 20 µM; 350,000 compounds, 0.32% hits; AID 504720, 2011; in the data active means activation above about 50%
# A number is an active result; – = inactive; ? = inconclusive; · = not tested or not shown. Unless noted, no stated cut-off is given here; in the data, active means inhibition above about 30%; inconclusive means no clear call, values can overlap the other calls; inactive means below that.
SMILES,BoNT-A LC inh2,BoNT-F LC inh,Anthrax LF inh2,Bead autofluor,MazEF act
O=C(COC(=O)/C=C/c1cccc(F)c1)NC1CCCCCC1,–,–,–,–,–
COc1ccc(C(=O)CCC(=O)Nc2cccnc2)cc1OC,–,–,–,–,–
COc1ccc2c(Cl)cc(NC(=O)Nc3c(C)cccc3C)nc2c1,–,–,–,–,–
COc1ccc(/C=N/NC(=O)c2cc(C34CC5CC(CC(C5)C3)C4)[nH]n2)cc1OC,–,39.6,–,–,–
C=CCn1c(SCC(=O)NC(=O)NCc2ccco2)nc2sc(CC)cc2c1=O,–,–,–,–,–
COc1cccc(N2C(=O)C(c3ccccc3)=C(c3nc4ccccc4s3)C2NC(C)=O)c1 (stereo not given),?,–,–,21453,–
Nc1ncnc2c1ncn2[C@@H]1O[C@H](C(=O)N(CCC2=CCCCC2)CC2CC2)[C@@H](O)[C@H]1O,–,–,–,–,·
COC(=O)c1ccc(NC(=O)c2sc3nc(-c4ccccc4)cn3c2C)cc1,–,–,–,21396,–
Cc1ccc(-c2noc(CCC(=O)NCC3CCCO3)n2)cc1 (stereo not given),–,–,–,23346,–
CCOC(=O)Cc1csc(NC(=O)CSc2nc3sc(C(=O)O)c(C)c3c(=O)[nH]2)n1,?,–,–,22793,–
Cc1cccc(S(=O)(=O)N(C)C[C@H]2OCc3cn(nn3)CCCC(=O)N([C@@H](C)CO)C[C@@H]2C)c1,–,–,–,–,–
COC(=O)C1=CN(CC2CCCO2)C=C(C(=O)OC)C1c1cccc(O)c1 (stereo not given),–,–,–,–,–
O=C1C2C3C=CC(C3)C2C(=O)N1c1ccc2ccccc2n1 (stereo not given),–,–,–,–,–
CCCCOc1ncnc2c1[nH]c1ccc(OCC)cc12,–,–,–,18958,–
CCOC(=O)c1[nH]c(COC(=O)CCOc2ccccc2OC)c(C(=O)OCC)c1C,?,–,–,23144,–
Cc1cc(C)nc(SCC(=O)Nc2ccc(S(=O)(=O)NC(C)(C)C)cc2)n1,?,–,–,–,–
CCOC(=O)[C@@H]1[C@H]2COc3ccccc3[C@@H]2N2C(=O)N(c3ccc(Br)cc3)C(=O)[C@@]12C,–,–,–,–,·
CCOc1ccc(-c2nnc3sc(COc4ccccc4)nn23)cc1,–,–,–,–,–
CC(C)CC(=O)[C@@H](O)Cc1ccc(O)cc1,–,–,–,–,·
Cc1c(C(=O)NCc2cccnc2)oc2c1C(=O)CC(C)(C)C2,–,–,–,21305,–
CCCn1c(SCC(=O)N2CC(=O)Nc3ccccc32)n[nH]c1=O,–,–,–,–,–
CS(=O)(=O)CCC(C(=O)Nc1ccc2c(c1)OCO2)N1Cc2ccccc2C1=O (stereo not given),–,–,–,–,–
COc1ccccc1NC(=O)c1nnn(CC(=O)Nc2cccc(SC)c2)c1N,–,–,–,22055,–
C=CCn1cnc2c(c1=O)c1nc3ccccc3nc1n2/N=C/c1cccc(OC)c1,?,–,–,21328,–
O=C(NC1=NCCS1)c1cc2ccccc2o1,–,–,–,20997,–
SMILES,BoNT-A LC inh2,BoNT-F LC inh,Anthrax LF inh2,Bead autofluor,MazEF act
CCOCCc1nnc(NC(=O)Cc2ccc(Br)cc2)s1,–,–,–,23584,–
COc1ccc(C)cc1S(=O)(=O)N(CC(=O)NCc1ccc(Cl)cc1)Cc1ccccc1,–,–,–,22998,–
CNc1oc(-c2cccc3ccccc23)nc1C#N,–,–,–,–,–
Cn1c(/C(C#N)=C(\O)COc2ccc3ccccc3c2)nc2ccccc21,–,–,–,–,174
COc1cc2c(cc1NC(=O)CSc1ccccn1)oc1ccccc12,?,–,–,20567,–
CCc1ccc(N(C(=O)c2csnn2)C(C(=O)NC(C)(C)CC)c2cccnc2)cc1 (stereo not given),–,–,–,–,–
Cc1ccc(-c2nnc(SCC(=O)OC(C)C)n2N)cc1,–,–,–,–,–
COc1cc(/C=C/C(=O)OCC(=O)NCCc2ccc(F)cc2)ccc1OC(F)F,–,–,–,–,–
